Experimental findings from PubChem BioAssay (NCI) are described below.

Some test systems named below: T-47D breast; BT-549 breast; MDA-MB-435 melanoma; SW-620 colon; MCF7 breast; HCT-116 colon; HCC-2998 colon; KM12 colon.
What all share (assay): NCI-60 one-dose screen, 48 h (100 = growth as untreated, 0 = no growth, -100 = all killed)
Conditions in all cases: 10 µM unless noted

Molecules are shown by their SMILES. Compounds without any hit were thinned out: in the full panel of roughly 83,000, 20% have a hit.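 Single-dose data. Exposure time 48 hours. Values below 10 considered active.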 Values without a mark were called inactive. Activity calls are given as the source filed them.

As for `Nc1ncc(-c2ccc3ncnc(N4CCc5cc(F)c(Cl)cc54)c3c2)cc1C(F)(F)F`, the growth in the assay on T-47D breast is 20.4%; in the assay on BT-549 breast, 14.8%; in the assay with MDA-MB-435 melanoma it was 0.606% (active); in the assay with SW-620 colon it was 38.2%; in the assay on MCF7 breast, 8.11% (active); in the assay with HCT-116 colon, 21.3%. The growth with HCC-2998 colon is 36.2%; in the assay with KM12 colon, 40.2%.

Consider `O=C1C2C(c3cccs3)C=C(c3ccc(Cl)cc3)N2C(=S)N1c1ccccc1` (stereo not given), for which the growth in the assay with T-47D breast was 100%; in the assay on BT-549 breast, 92.4%; in the assay on MDA-MB-435 melanoma, 110%; in the assay with SW-620 colon, 102%; in the assay on MCF7 breast, 90.9%; in the assay on HCT-116 colon it was 101%. Also, the growth is 111% in the assay with HCC-2998 colon and 104% in the assay on KM12 colon.

Consider `CN(C)CCOc1nc2c3cc([N+](=O)[O-])ccc3nn2c2ccccc12`, for which the growth with T-47D breast is 46.5%; in the assay with BT-549 breast, 69.6%; in the assay with MDA-MB-435 melanoma, 82.4%; with SW-620 colon, 20.4%; with MCF7 breast, 16.7%; in the assay on HCT-116 colon, 16.7%. For the same molecule, the growth with HCC-2998 colon was 54.6%; in the assay with KM12 colon it was 41.9%.

As for `CCCN1C2CCC1/C(=C\c1ccc(OC)cc1)C(=O)/C2=C/c1ccc(OC)cc1`, the growth in the assay with T-47D breast was 45.3%; in the assay on BT-549 breast, 87.2%; in the assay with MDA-MB-435 melanoma, 63.5%; with SW-620 colon, 90.4%; with MCF7 breast, 75.8%; in the assay with HCT-116 colon, 61.9%. For the same molecule, the growth is 91.9% in the assay with HCC-2998 colon and 74.2% in the assay with KM12 colon.

As for `O=C(N/N=C/c1ccccc1Cl)c1ccccc1Nc1ccnc(C(F)(F)F)c1`, the growth is -14.3% (active) with T-47D breast; 15.7% with BT-549 breast; 14.6% in the assay with MDA-MB-435 melanoma; 16.6% in the assay on SW-620 colon; 9.9% (active) in the assay on MCF7 breast; 13.3% in the assay with HCT-116 colon. For the same molecule, the growth in the assay on HCC-2998 colon was -20.7% (active); with KM12 colon, 10.4%.

For `NC(=O)[C@@H]1Cc2ccccc2CN1C(=O)c1ccc2c(c1)Cc1ccccc1-2`, the growth was 57.2% in the assay on T-47D breast; 63.1% in the assay on BT-549 breast; 77.7% with MDA-MB-435 melanoma; 110% with SW-620 colon; 70.8% in the assay on MCF7 breast; 81.1% in the assay on HCT-116 colon. Also, the growth in the assay with HCC-2998 colon is 98.9%; in the assay with KM12 colon, 88.6%.

With `CCOC(=O)c1c(C)nc2c(c1N)C(=O)C(=O)N2CCc1ccc(OC)c(OC)c1`, the growth with T-47D breast was 44.6%; with BT-549 breast, 64.4%; with MDA-MB-435 melanoma, 41.4%; in the assay on SW-620 colon it was 47.8%; with MCF7 breast, 20.3%; with HCT-116 colon it was 38.7%. Besides, the results for the growth in the assay on HCC-2998 colon and in the assay on KM12 colon were 93.7% and 58.3%, respectively.

As for `O=C1NCCS(=O)(=O)/C1=C\C=C\c1cccc(C(F)(F)F)c1`, the growth is 22.6% with T-47D breast; 20.2% in the assay with BT-549 breast; 18.2% in the assay on MDA-MB-435 melanoma; 28.3% in the assay on SW-620 colon; 18.2% in the assay on MCF7 breast; -41.8% (active) in the assay with HCT-116 colon. For the same molecule, the growth in the assay with HCC-2998 colon is 19.6%; in the assay on KM12 colon, 43.9%.

As for `CCOC(=O)c1c2c(n3ccc(NC(=O)CCN4CCCC4)cc13)C(=O)c1ncccc1C2=O`, the growth was -43.9% (active) with T-47D breast; -73.8% (active) in the assay with BT-549 breast; -68.5% (active) in the assay on MDA-MB-435 melanoma; -82.9% (active) in the assay on SW-620 colon; -66.6% (active) in the assay on MCF7 breast; -82.8% (active) with HCT-116 colon. Also, the growth was -83.5% (active) with HCC-2998 colon and -89.4% (active) in the assay on KM12 colon.

With `Nc1ccc(Cl)c2c(=O)c3ccccc3[nH]c12`, the growth in the assay on T-47D breast was 82.6%; with BT-549 breast, 75.4%; in the assay on MDA-MB-435 melanoma it was 86.3%; in the assay on SW-620 colon it was 86%; in the assay with MCF7 breast, 65%; with HCT-116 colon it was 84.9%. Besides, the growth in the assay on HCC-2998 colon was 88.6%; with KM12 colon it was 89.7%.

For `N#CC1=C(N)Oc2c(ccc3cccnc23)C1c1ccccc1` (stereo not given), the growth in the assay with T-47D breast is 50.4%; in the assay on BT-549 breast, 51.8%; in the assay on MDA-MB-435 melanoma, -47.4% (active); with SW-620 colon, 29%; in the assay on MCF7 breast, 24.6%; with HCT-116 colon, 22.2%. In addition, the growth was 50.4% with HCC-2998 colon and 25.2% in the assay with KM12 colon.

For `O=C(Nc1ncc(Cc2ccccc2Cl)s1)c1ccc2c(c1)OCCO2`, the growth with T-47D breast is 33.9%; in the assay on BT-549 breast, 18.7%; in the assay on MDA-MB-435 melanoma, -19.5% (active); with SW-620 colon it was 31.9%; in the assay on MCF7 breast, 12.4%; in the assay with HCT-116 colon, 7.38% (active). Further, the values for the growth in the assay with HCC-2998 colon and in the assay with KM12 colon were 19.6% and 6.53% (active), respectively.

Take `O=C(O)c1cc2ccccc2s1`: the growth with T-47D breast was 91.9%; in the assay with BT-549 breast, 108%; in the assay with MDA-MB-435 melanoma, 104%; with SW-620 colon it was 103%; in the assay with MCF7 breast it was 111%; in the assay with HCT-116 colon, 105%. Also, the growth was 107% with HCC-2998 colon and 108% with KM12 colon.

Consider `[2H]C([2H])([2H])Oc1ccc(/C=C/C(=O)/C=C(/C=C/c2ccc(OC([2H])([2H])[2H])c(OC([2H])([2H])[2H])c2OC([2H])([2H])[2H])OB(F)F)c(OC([2H])([2H])[2H])c1OC([2H])([2H])[2H]`, for which the growth is 51.7% in the assay on T-47D breast; 78.6% with BT-549 breast; 26.7% with MDA-MB-435 melanoma; 18.4% with SW-620 colon; 28.2% with MCF7 breast; 6.6% (active) in the assay with HCT-116 colon. Also, the results for the growth in the assay on HCC-2998 colon and in the assay on KM12 colon were 120% and 81.3%, respectively.

As to `CC1(C)CC[C@]2(CO)CC[C@]3(C)[C@H](CC[C@@H]4[C@@]5(C)CC[C@H](O)C(C)(C)[C@@H]5CC[C@]43C)[C@H]2[C@H]1O`, the growth with T-47D breast was 75.1%; with BT-549 breast, 96.2%; in the assay on MDA-MB-435 melanoma, 91.5%; in the assay with SW-620 colon, 84.9%; in the assay with MCF7 breast, 69.2%; with HCT-116 colon, 42.8%. Besides, the growth in the assay with HCC-2998 colon is 101%; with KM12 colon it was 65.2%.
